Shown is part of a subset that was picked to be rich in hits.
VACV E9 pol inh: inhibitors of vaccinia virus processive DNA synthesis (E9 polymerase); normalized absorbance, % (test concentration not listed); AID 493162; actives 0.94% (n = 46,000); in vitro processive DNA synthesis, absorbance read-out; active compounds read low; in the data active = normalized absorbance mostly below about 85%, no sharp cut-off; inactive = mostly above about 86%
Large screens that a line does not name were inactive.

NC(=O)Cn1cc(/C=C2/C(=O)NC(=O)N(C3CCCCC3)C2=O)c2ccccc21	none
CCN1N=C(C)C=C(C)n2c1nc1ccccc12	none
c1ccc(CNc2ccc3c(ccc4c5ccccc5[nH]c34)n2)cc1	VACV E9 pol inh 54
O=C(CNC(=O)c1ccc(Cl)cc1)c1ccc(Cl)cc1	none
NC(=O)C1CCN(c2nccc(C(F)(F)F)n2)CC1	none
COc1ccc(-c2cc(=Nc3ccc(O)cc3)c3cc(C)ccc3o2)cc1	VACV E9 pol inh 54
COc1ccc2c(C)cc(SCC#N)nc2c1	VACV E9 pol inh 84
CC1(C)CC(=O)C(C(=S)Nc2ccccc2)C(=O)C1	none
Nc1sc(-c2ccccc2)c(Cc2ccccc2)c1C(=O)O	VACV E9 pol inh 90
Cc1ccccc1NC1=NCCS1	none
Cc1ccc(S(=O)(=O)c2nnn3c2nc(N2CCCC2)c2ccccc23)cc1	none
Cc1ccc(C)n1-c1cccc(C(=O)O)c1	VACV E9 pol inh 11
Cc1cc(C)c(C(=O)Cn2c(=S)[nH]c3ccccc32)c(C)c1	none
CCOc1ccc(Cc2nnc(SCC(=O)c3ccc(Cl)cc3)o2)cc1	none
O=C(O)c1cc(C=Nc2ccc(S(=O)(=O)NC3NC=CS3)cc2)c2c(c1)COCO2 (stereo not given)	VACV E9 pol inh 51.8
S=c1nc(-c2ccco2)n(Cc2ccccc2)c(=S)n1C(=NCc1ccccc1)c1ccco1	none
N#Cc1c(N)nc(SCC(N)=O)c(C#N)c1-c1ccc(Cl)cc1	none
CN(C)c1ccc(N/C=C2/CCCC2=O)cc1	none
CN(C)CCNC(=O)c1cc2c(s1)-c1ccc(Cl)cc1SC2	VACV E9 pol inh 55
CCc1sc2sncc2c1Br	VACV E9 pol inh 81
CC(=O)Nc1sccc1C(=O)O	none
CCCNc1ccccc1-c1nc2n[nH]nc2c(=O)[nH]1	none
CC(Nc1ccccc1)C(=O)Nc1cc(C(F)(F)F)ccc1Cl (stereo not given)	none
COC(=O)c1cccc(NC(=O)C2=NNC(=O)CC2)c1	none
O=S(=O)(NCCN1CCCC1)c1cc2ccccc2s1	none
Oc1ccc(Br)cc1C=NCC12CCC3CC(CC(C3)C1)C2	none
Cc1cc(-c2nc(-c3ccnn3S(=O)(=O)c3cccc(C(F)(F)F)c3)cs2)no1	none
CC(C)Cn1c(=S)[nH]c2ccccc21	none
O=S(=O)(c1cccc2cnccc12)N1CCCNCC1	none
Cc1ccc(NN)cc1	VACV E9 pol inh 65.0
CCOC(=O)c1ccc2ncc3c(-c4ccccc4)nn(-c4ccccc4)c3c2c1	none
O=C(CSc1ncc(-c2ccccc2)[nH]1)c1ccc(-c2ccccc2)cc1	none
COc1ccc(OC)c(NC(=O)c2cccnc2)c1	none
Cc1cccc(NC(=O)Nc2cccc(C)c2)c1	none
CCOc1ccc2nc(SCC)[nH]c2c1	none
O=C(OC(c1ccccc1)c1nccc2ccccc12)c1ccco1 (stereo not given)	none
CC1CC(NC(=S)NC2CC3C=CC2C3)CC(C)(C)C1 (stereo not given)	none
CCOC(=O)c1c(/N=C/c2ccc(N(C)C)cc2)sc(C)c1C	none
Cc1ccc2c(c1)sc1ncc(S(=O)(=O)c3ccc(F)c(Cl)c3)c(=O)n12	none
CC1=C(C(=O)O)N2C(=O)[C@@H](NC(=O)[C@H](N)c3ccc(O)cc3)[C@H]2SC1	none
Cc1nc2ccccc2c2oc(C(=O)N3CCC(C)CC3)cc12	none
COc1cccc(N(Cc2ccc(C)cc2)C2=NC3CS(=O)(=O)CC3S2)c1 (stereo not given)	VACV E9 pol inh 68
CCc1ccc(NC(=O)COc2ncnc3ccccc23)cc1	none
COc1ccc(CSC2=C(C#N)C(=O)NC3(CCCCC3)S2)cc1	VACV E9 pol inh 71
Nc1nonc1C(=O)NCc1ccco1	none
COc1ccc2ccccc2c1C(O)c1cccs1 (stereo not given)	none
COc1ccc(-c2cc(=NCCc3ccccc3)c3cc(C)ccc3o2)cc1	VACV E9 pol inh 41
O=C(c1cc(Br)cc2c1OCC2)N1CCCCC1	none
O=C(c1ccc2c(c1)CCCC2)N1CCN(c2ccccc2)CC1	none
O=C(O)c1cccc(N2C(=O)/C(=C/c3ccccc3)SC2=S)c1	VACV E9 pol inh 90
CCn1c(=O)c2cc(C(=O)NCC3CCCO3)sc2c2ccccc21 (stereo not given)	none
COc1c(-c2ccc(C)cc2)nc2ccccn12	none
Oc1ccc(Br)cc1C=NCc1ccccc1	none
O=C(O)c1ccc(CSCc2c(F)cccc2Cl)o1	none
O=C(OCc1nc2ccccc2s1)c1ccc(Cl)s1	none
COC(=O)c1cc(-c2cccnc2)nc2ccccc12	none
Cn1ccnc1C(=O)c1cc(-c2ccco2)nc2ccccc12	none
Oc1ccc(Br)cc1C=Nc1cc2c(cc1Br)OCCO2	none
